From the supplement of paper PMC3334620
Whole data set: some 33,000 sequences, median “E-score (-0.5 to 0.5)” near -0.015, cut for the highest 2% near 0.3. The list comes from a sample in which the highest values are over-represented; it also holds similar and randomly drawn sequences.

Molecular target: T1, Abf1 (UniProt P14164)
T1 sequence: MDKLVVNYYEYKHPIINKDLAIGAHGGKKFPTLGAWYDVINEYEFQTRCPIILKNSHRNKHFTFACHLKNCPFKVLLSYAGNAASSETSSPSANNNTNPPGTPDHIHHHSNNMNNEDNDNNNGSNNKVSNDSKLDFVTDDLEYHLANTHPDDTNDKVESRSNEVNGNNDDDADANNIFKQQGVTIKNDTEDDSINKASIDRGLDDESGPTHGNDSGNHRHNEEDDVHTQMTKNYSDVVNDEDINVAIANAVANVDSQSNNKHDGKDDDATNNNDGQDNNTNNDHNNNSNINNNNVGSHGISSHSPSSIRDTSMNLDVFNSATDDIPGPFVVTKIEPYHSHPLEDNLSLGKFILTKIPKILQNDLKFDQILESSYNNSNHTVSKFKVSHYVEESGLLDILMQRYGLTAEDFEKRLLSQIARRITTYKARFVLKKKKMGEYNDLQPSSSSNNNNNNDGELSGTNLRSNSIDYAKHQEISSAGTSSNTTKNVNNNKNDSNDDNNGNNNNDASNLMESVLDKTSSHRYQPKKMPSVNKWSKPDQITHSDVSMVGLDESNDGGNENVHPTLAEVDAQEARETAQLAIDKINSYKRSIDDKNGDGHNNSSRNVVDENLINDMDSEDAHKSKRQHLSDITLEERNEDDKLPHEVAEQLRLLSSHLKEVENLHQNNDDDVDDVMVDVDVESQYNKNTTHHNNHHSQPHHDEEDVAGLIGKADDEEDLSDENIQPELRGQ
Assay: PBM E-score (8-mer binding enrichment) (E-score (-0.5 to 0.5)); higher = stronger / more preferred TF binding
Conditions: protein concentration: 200 nM; construct: GST-full length
In short: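 Universal all-10-mer Agilent arrays, double-stranded by primer extension on fresh or once-stripped slides, were probed with about 100-200 nM GST-tagged yeast transcription factors made by PURExpress. Fluorescent anti-GST detected bound protein, and masliner normalised the scans. E-scores from the Universal PBM Analysis Suite were given to each ungapped eight-base word pooled with its reverse complement.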

Sequence	PBM E-score
ACCCGTAA	0.0373
ATTGACAC	-0.12
CTGTCTGC	-0.243
CGTGACAC	0.252
CGTGCAAA	0.337
ATGATGTA	0.272
ATATATAC	0.262
TCGACGAA	0.349
CACTGATA	-0.056
CTGATATA	0.107
CTAACGAC	0.263
GGTATGAC	-0.0891
AGCGTGCA	0.0338
ATCGCCAC	0.275
GAGGTCGC	0.0116
CGTTATAG	0.105
AGTATGAA	0.135
ACTGCACG	-0.0217
ATGTAGAC	-0.0712
GAGAGGAC	-0.077
GCGTGCGA	-0.0331
AAGACAAC	0.0616
CGACGTAA	0.123
AGTGACCA	0.308
CATAAACG	0.22

Sequence	PBM E-score
CGACACGC	0.0501
GACGGCGA	0.0475
AATATCAA	0.0238
CTAATGCC	-0.208
CACTGTCA	0.234
CAGTAATC	-0.00799
ACTTTGTA	0.0728
CCGTGATA	0.283
GAATCGTC	0.239
CGCCTGAG	-0.0541
ACTCGTGA	0.162
CGACGGTA	0.322
ACAGATTG	-0.0933
CCTTAAGC	-0.123
ACGTGACC	0.0122
ATATCGCC	0.269
CGAGAGAA	0.0467
CCGGATGA	-0.024
GAACGATC	0.298
ATATATCC	0.171
CAGATGAC	0.058
AGAATGAT	0.33
AGTATATA	0.31
CAGCAGAG	-0.263
CGGCCGAG	0.0212

Sequence	PBM E-score
GGCCGGCA	-0.157
CTGTTTGC	0.0145
TCCGTAAA	0.145
CTCGGGAA	0.0853
ACCGCTCA	0.0985
GTGATACA	0.311
GATCATGA	0.227
ACGACAGG	0.05
GCACAGCC	-0.204
ATAAGGAT	-0.00817
AAGATCGC	0.169
GGTCTTTA	0.0661
AAAACGAC	0.323
CGACGATA	0.373
ATTGATAA	0.27
CTCACTAA	0.129
ACGATCGG	0.168
CGTCTCTC	0.162
CGTACTCA	0.304
GCGTCGAA	0.0222
CAGCAAGG	-0.192
AGCTACCG	-0.0848
CTAGTGAC	0.316
GTGGTATA	-0.0621
AAATACGA	0.333

Sequence	PBM E-score
AATATCGC	0.283
CTACGATC	0.195
GAGTACGA	0.0499
CTGACATA	0.0493
GATTACAC	0.0768
ATGTAGGG	-0.256
ACGGAGGG	0.0212
CATTCGCC	0.0362
AACGACGA	0.346
ACGAGCAT	0.00886
CACAAGAG	-0.0119
AAGTGATC	0.41
TCACTACA	0.344
GATGACAA	0.369
CTGTGATC	0.0861
CGAATGAC	0.312
GTTAGCAA	0.104
ACTGACGG	-0.0335
AGATACGG	0.129
CGGACATA	0.0662
AGACGGCG	0.306
CAAAATCA	0.173
CTTCGTAC	0.414
ATTGTCAA	-0.0577
AGCATCAC	-0.0618

Sequence	PBM E-score
ATAATTAA	0.274
CTCGCGAC	0.238
CGGCCCAC	-0.208
CGGCCAAC	-0.133
GAAACCAC	-0.124
AATGATCC	0.0166
GCGTCCTA	-0.0099
CTATCAAA	0.121
TAATGCCA	-0.0319
GGTCATAC	-0.0499
GCCGTACC	0.356
GCTATCCA	0.00713
ACAGCCGC	-0.223
ATGATCAC	0.335
ACTCGTAT	0.305
AAATCGTC	0.347
ACTCCTAC	0.0623
CTGATATC	0.0641
ACGTAAAT	0.113
GACAGGAA	0.0498
ATCACCGC	0.311
GACGAACA	0.253
CGACGATC	0.298
AGTCGTGC	0.0998
AGGACAAA	0.121

Sequence	PBM E-score
GGTGACTA	0.149
CATTACGA	0.128
CTGATCAC	0.294
CTTGATCA	0.183
AGAGTGAA	-0.0316
ACTAGAAA	-0.0186
CACGTCAA	0.0325
GAGGAACA	-0.095
AGAAGTTG	-0.0778
AAAATGAC	0.297
TGTATCAA	-0.0209
GGTCCCAA	-0.136
AGGTGATA	0.357
GGATGACA	0.253
ACTAGTGC	0.104
TCGGACGA	0.325
ATAATCAA	0.0595
AAGAACAT	0.157
AGATACGA	0.223
CGCATCAC	0.263
GTGATATA	0.395
ATAACCAT	0.0871
GAATGGAC	0.0322
AGACGTGA	0.227
ACGTAGAC	0.0202

Sequence	PBM E-score
GTAATAAC	0.124
CCCAAAAG	-0.135
AACGTCAT	0.217
CGGAAGTA	-0.0352
CATCGTAC	0.382
CGTACCGA	0.232
GACCTGGC	-0.0415
GCGACAAA	0.215
GAGATCGC	0.164
AGGTACGA	0.0832
CCGTACCC	0.267
AAGTGAAA	-0.0619
CGTACGTC	0.359
ATTATACC	0.217
GGGGGCAA	-0.0502
ACGGCGAT	0.313
GAGTTGTA	0.0502
TCCGGCGA	0.069
AACGACAC	0.238
ACTTATCC	0.11
AACTGCGA	-0.0488
TGACGACA	0.361
CAATGATC	0.31
TCCGTACA	0.368
ATGTCAGG	-0.133

Sequence	PBM E-score
CGTAGAAG	0.222
AGAATCCG	-0.0715
ATCATACA	0.236
CCCTCGTA	0.126
CGATATAA	0.203
TCGTCTAA	0.298
CGGTGATA	0.334
AAAAATCC	-0.0226
GTTGACTA	-0.164
ATGATTGA	0.346
CTGTACGA	0.383
TAATGACA	0.376
ACGAACGC	0.214
CTTTGCAC	0.209
AGTAACGG	0.0792
ACGACGCA	0.262
ATGGACTC	-0.134
AGGAGGTG	-0.248
AGACATAA	-0.0415
GAAATCAA	0.0471
CGTCGTCA	0.24
CGTTACAC	0.298
AGTCATCA	0.135
CGCAAACC	-0.124
CAGTCGAC	0.137

Sequence	PBM E-score
ACGAATGC	0.185
GTCGACGA	0.26
GATTGAGA	0.21
CGGATATA	0.185
GGCCGTAA	0.121
AATGTCGA	0.146
ATCACTCC	0.345
CGTATCAA	0.343
AGTCGAAT	-0.178
GTGGAGAA	0.0678
TCAGGACA	0.156
CTGCTGGC	-0.25
TATGACAA	0.27
AAGTGAAT	0.16
TCGTCGAA	0.355
AACCAGCC	-0.0913
TTACGTAA	0.196
ACTCTGTG	-0.0599
ACAGTTTA	-0.0111
